Source: PubChem BioAssay
beta cell repl: inducers of beta-cell replication in MIN6 cells; proliferation, % at 10 µM; actives 0.29% (n = 330,000); MIN6 cells proliferation, ATPlite luminescence, 48 h; cells starved in 0.2% serum; 100% = growth in 10% serum;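 active means compounds whose signal lies at least 3.5 SD above the mean of all wells on their plate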;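 further: 0% = DMSO-treated cells in low-serum medium and 100% = 10% serum control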
FAS TE block: FAS thioesterase (human) inhibition; P49327; recombinant FAS-TE, OMFH fluorogenic substrate, fluorescence endpoint; inhibition, % at 15 µM; actives 0.67% (n = 360,000); AID 602261;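 active means compounds whose normalised, plate-corrected inhibition of enzyme fluorescence in the single-dose primary screen is 50% or more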;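 further: 0% = DMSO with enzyme and 100% = substrate without enzyme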
H9c2 TAG inh: inhibitors of triacylglycerol accumulation; inhibition, % at 12.5 µM; actives 0.66% (n = 230,000); H9c2 cells, Nile Red lipid (TAG) fluorescence; cells loaded with 200 µM oleic acid;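 active means pattern-corrected inhibition of lipid staining of at least 50% with the nuclear-stain viability signal not falling by more than 50%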;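 further: 0% = DMSO wells and 100% = triacsin C control wells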
H9c2 protect: myocardial damage modulation in H9c2 cells; H9c2 cardiomyocytes, H2O2 injury protection, ATPLite, 2 h; protection from H2O2 cell death, % at 20 µM; actives 0.63% (n = 360,000);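 active means compounds giving at least 50% protection of heart cells from peroxide-induced death in the single-dose screen, raw or plate-pattern-corrected value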;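 further: 0% = DMSO wells with peroxide and 100% = DMSO wells without peroxide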
Calpain2 inh: calpain II (pig) inhibition. purified calpain II, fluorogenic peptide substrate, 30 min. inhibition, % at 16 µM. actives 0.37% (n = 220,000). AID 1236;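 active means inhibition above about 50%, limit read from the data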
aDG glyco act: increases alpha dystroglycan glycosylation | Pro5-aDG cells, alpha-DG glycosylation AlphaScreen (IIH6); 0% Pro5, 100% B10-LARGE cell signal | activation, % at 10 µM | actives 0.22% (n = 360,000) | AID 624168;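 active means activation of at least 8% versus controls, or a plate z-score of at least 8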;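 further: Pro5 are CHO cells carrying HIG-tagged alpha-DG that lacks glycosylation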
* = called active by the depositor; i = inactive; x = no result shown. Sampled rows, rich in hits. Any-hit rate of the full collection: about 2.3%.

SMILES	beta cell repl	FAS TE block	H9c2 TAG inh	H9c2 protect	Calpain2 inh	aDG glyco act
COc1ccccc1-c1cc(NC(C)=O)c2ncc(-c3cccc(C(C)=O)c3)n2c1	x	14.9	-4.0	52.3*	x	-0.4
C=CCn1c(O)c(N=NC(=S)Nc2ccc(OC)cc2)c2ccccc21	x	30.1	x	56.5*	26.3	2.6
Cc1noc(C)c1NC(=O)N(C)C[C@H]1Oc2ccc(NC(=O)c3ccncc3)cc2C(=O)N([C@H](C)CO)C[C@@H]1C	-4.0	-3.8	-6.5	6.2	x	0.2
Cn1c(NCc2ccccc2)nc2c1c(=O)n(Cc1ccccc1)c(=O)n2C	-2.3	2.0	x	11.5	62.0*	0.0
CCCCN(CCCC)S(=O)(=O)c1ccc(C(=O)Nc2nnc(CSC)o2)cc1	-1.9	3.7	-3.7	49.5*	-63.4	1.2
CCCCC(=O)NC(c1ccc(C(C)C)cc1)c1ccc2cccnc2c1O (centres undefined)	-2.9	-1.5	x	51.1*	x	0.4
N#Cc1ccccc1S(=O)(=O)N1CCN(C(=O)c2cc(=O)[nH]c3ccccc23)CC1	-3.3	1.5	6.8	25.7	x	0.1
Cc1cc(C=O)c(C)n1-c1cc(C(F)(F)F)ccc1N1CCOCC1	0.0	-1.3	-22.3	137.9*	9.8	0.1
CCOC(=O)c1cc(-c2ccccc2)sc1NC(=O)CCN1C(=O)c2ccccc2C1=O	-0.4	20.5	-3.5	-2.4	-37.0	0.2
CCc1ccc(O)c(N=Cc2cccc(C)c2O)c1	-4.2	-1.8	x	60.3*	-8.6	0.4
COc1cccc(C(=O)Nc2c(C(N)=O)oc3ccccc23)c1	7.1	-1.1	13.1	111.2*	8.1	-0.1
CN(Cc1ccccc1)C(=O)c1ccc(NC(=O)Cc2ccc([N+](=O)[O-])cc2)cc1	-3.5	16.8	-11.7	-5.6	x	-0.1
CC1CCC(NC(=O)COC(=O)c2cccnc2Cl)CC1 (centres undefined)	-0.6	-0.3	1.1	-2.7	x	-0.1
O=C(NCc1cccnc1)c1cc(C(=O)NCc2cccnc2)cc([N+](=O)[O-])c1	x	6.4	1.1	2.0	x	-0.2
O=C(CBr)N1CCc2ccccc2C(c2ccccc2)C1 (centres undefined)	-3.6	-5.7	9.3	-1.6	-12.3	-0.2
Cc1ccc(Cn2ncc(Cl)c(Cl)c2=O)cc1	-4.5	10.1	x	-7.1	18.4	-0.1
CCN(CC)c1ccc(C(=O)OCC(=O)NC(C)(C)C)cc1	-0.2	-1.4	16.5	-1.6	-9.9	0.1
NC(=O)c1cc(S(=O)(=O)NCCc2ccccc2)cs1	1.2	0.6	x	-4.0	x	-0.2
Cc1nc(SCC(=O)N2CCN(c3ccccc3)CC2)c2oc3ccccc3c2n1	-3.2	18.3	6.6	74.5*	-28.1	-0.1
Cc1ccc([N+](=O)[O-])cc1-c1ccc(/C=N/NC(=O)c2cc3c(ccc4ccccc43)o2)o1	-2.1	24.1	x	35.2	-248.8	-0.1
Cc1ccc(CCNC(=O)c2cccc(NC3=NC4CS(=O)(=O)CC4S3)c2)cc1 (centres undefined)	-3.5	-3.0	7.1	14.0	x	0.1
COC(=O)c1ccc(COC(=O)CNC(=O)C2CCCCC2)cc1	-0.6	0.8	-6.2	-4.6	x	0.2
CC(C)(C)c1nn(-c2ccccc2)c2[nH]c(=O)c(C=O)cc12	-4.8	-3.2	5.6	56.8*	x	-0.1
Nc1cc2nsnc2cc1Br	-5.6	25.6	112.9	-31.7	25.0	6.6*
Cn1c(=O)n(CCc2ccccc2)c(=O)c2c1nc1n2CCCN1CCc1ccccc1	-3.2	20.9	-43.7	106.2*	68.7*	-0.5
SMILES	beta cell repl	FAS TE block	H9c2 TAG inh	H9c2 protect	Calpain2 inh	aDG glyco act
Cc1cc(OCC(=O)OCC(=O)c2c(N)n(C)c(=O)n(C)c2=O)ccc1Cl	4.1	1.7	12.8	0.4	x	0.1
NC(=O)c1ccc(Nc2nc(C(N)COCc3ccccc3)cs2)cc1 (centres undefined)	x	-7.7	7.8	0.5	x	0.3
Cc1cn([C@H]2C[C@H](O)[C@@H](CCC(=O)NCCCn3ccnc3)O2)c(=O)[nH]c1=O	x	-6.2	-5.4	5.0	x	-0.1
CCn1c(=O)c2sccc2n(CC(=O)NC2CCCC2)c1=O	-2.6	-3.2	x	-2.4	x	-0.1
O=C(Nc1c(-c2ccccc2)[nH][nH]c1=O)c1ccc(Br)cc1	x	-12.0	x	-2.7	x	0.2
Cc1ccc2cc3c(NC(=O)c4cccnc4)nn(C)c3nc2c1	-0.3	-1.6	14.5	58.9*	-209.5	-0.1
CC(=O)NCCNc1nc2c(-c3ccccc3)nnn2c2ccccc12	-0.9	1.9	x	55.3*	x	-0.2
CCOc1ccc2[nH]c(=O)c(CN(Cc3cccs3)C(CC)c3nnnn3C(C)(C)CC)cc2c1 (centres undefined)	x	-7.7	-24.3	67.0*	-45.9	0.0
CSc1nc(-c2ccccc2)nc(C(C)C)n1	7.8	7.5	-6.3	7.8	x	0.1
CCOC(=O)[C@H]1[C@H]2COc3ccc(OC)cc3[C@@H]2N2C(=O)[C@H](C)NC(=O)[C@@]12C	9.1	-12.4	3.3	2.8	x	-0.3
O=C(COc1ccccc1)NN1C(=O)CSC1=S	-0.7	-3.4	x	7.3	17.0	0.0
CCOc1ccc(/C=C2\SC(=S)NC2=O)cc1OC	-4.1	2.8	0.9	-8.5	-53.8	0.1
Cn1c(N)c(C(=O)COC(=O)CCCc2nc3ccccc3s2)c(=O)n(C)c1=O	-3.9	0.5	-0.7	-0.2	50.7*	-0.3
O=C(NCc1ccc2c(c1)OCO2)c1n[nH]c(=O)c2ccccc12	1.2	-0.6	2.7	68.2*	-12.6	-0.2
CCOc1ccc(NC(=S)N2CCN(CCN3C(=O)c4cccc5cccc(c45)C3=O)CC2)cc1	2.8	-5.1	x	12.9	-7.6	0.7
CSc1cccc(NC(=O)CSc2ccc(Cl)cc2)c1	-2.5	28.6	-9.4	-9.3	51.3*	-0.4
CC1CCN(C(=O)c2ncn3c2c(=O)[nH]c2cccnc23)CC1	x	-5.3	5.6	-2.6	x	0.0
O=c1cc(CCc2ccccc2)oc2cccc(O)c12	x	11.5	x	-0.7	x	-0.1
COC(=O)c1c(C)[nH]c(O)c1C=Nc1ccc(Oc2ccccc2)cc1	-1.1	-0.1	4.5	84.4*	15.9	-0.6
O=C(O)C(Cc1ccccc1)N1C(=O)/C(=C/c2ccccc2)SC1=S (centres undefined)	-2.5	16.8	x	-0.5	15.8	-0.1
O=C(CCCSc1nc2sc3c(c2c(=O)[nH]1)CCC3)NCCO	-2.1	3.5	x	87.6*	23.3	-0.2
CCOc1cccc(-c2nnc3n2N=C(c2cc(OC)ccc2OC)CS3)c1	-1.2	15.0	12.3	6.4	-33.1	0.4
O=C1N=c2ccccc2=C1c1sc(Nc2cccc(O)c2)nc1O	-4.0	3.2	x	54.3*	x	-0.2
Fc1ccc(C2CCNCC2COc2ccc3c(c2)OCO3)cc1 (centres undefined)	-5.9	-8.3	x	-1.2	x	0.4
